Assay results as given in the supplement of paper PMC7411640.
Structures can show the parent of a compound that is named as a salt.

System: MDA-MB-468
Experiment: phospho-S6 immunofluorescence (DAPI-normalised), per-plate z-score; higher = higher phospho-S6 signal (less pathway suppression)
Conditions: 24 h
Description: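 GPCR-targeted compound library (MedChemExpress HY-L006) tested on MDA-MB-468 PTEN-null TNBC cells in 384-well plates at 0.1, 1 or 10 uM, combined with vehicle, GDC0941 450 nM or lapatinib 1 uM, for 24 h. Phospho-S6 (S240/244) immunofluorescence normalised to DAPI and expressed as a per-plate z-score; values are the mean of biological triplicates.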

What does the source list for `Cc1cc(NC(=O)NCCN2CCC(O)(Cc3ccccc3)CC2)c2ccccc2n1` [Palosuran] (compound 10 µM)?
phospho-S6 immunofluorescence (z-score) (co-treatment: GDC0941 450 nM): -1.78; phospho-S6 immunofluorescence (z-score) (co-treatment: lapatinib 1 uM): -2.21; phospho-S6 immunofluorescence (z-score) (co-treatment: vehicle): -0.2

What does the source list for `COc1ccccc1N1CCN(CCCCN2C(=O)c3ccccc3C2=O)CC1` [NAN-190 (hydrobromide)] (compound 10 µM)?
phospho-S6 immunofluorescence (z-score) (co-treatment: GDC0941 450 nM): 0.76; phospho-S6 immunofluorescence (z-score) (co-treatment: lapatinib 1 uM): -0.29; phospho-S6 immunofluorescence (z-score) (co-treatment: vehicle): 0.19

`CC1(C)CN2C(CSC(=NC3CCCCC3)NC3CCCCC3)=CSC2=N1` [IT1t (dihydrochloride)] (compound 10 µM) was tested. Which “phospho-S6 immunofluorescence (z-score)” value (co-treatment: GDC0941 450 nM) did it give?
Its value is -2.08.

And the “phospho-S6 immunofluorescence (z-score)” value (co-treatment: lapatinib 1 uM)?
Its value is -0.41.

What about the “phospho-S6 immunofluorescence (z-score)” value (co-treatment: vehicle) of the same compound?
Its value is -1.11.

Which “phospho-S6 immunofluorescence (z-score)” value (co-treatment: GDC0941 450 nM) does the source give for `CCCN[C@@H]1CCc2nc(N)sc2C1` [Dexpramipexole (dihydrochloride)] (compound 10 µM) here?
The value was 1.16.

What about the “phospho-S6 immunofluorescence (z-score)” value (co-treatment: lapatinib 1 uM) of the same compound?
The value was 0.15.

What about the “phospho-S6 immunofluorescence (z-score)” value (co-treatment: vehicle) of the same compound?
Its value is 0.4.

Which results are given for `CC(C(=O)Nc1cc(C#N)ccc1CCCC(=O)O)c1ccc(F)c2ccccc12` (centres undefined) (compound 10 µM)?
phospho-S6 immunofluorescence (z-score) (co-treatment: GDC0941 450 nM): -3.03; phospho-S6 immunofluorescence (z-score) (co-treatment: lapatinib 1 uM): -2.8; phospho-S6 immunofluorescence (z-score) (co-treatment: vehicle): -0.03

How did the “phospho-S6 immunofluorescence (z-score)” value (co-treatment: GDC0941 450 nM) turn out when `OCc1cc(C(O)CNCCCCCCOCCCCc2ccccc2)ccc1O` (centres undefined) [Salmeterol (xinafoate)] (compound 10 µM) was run?
Its value is 1.01.

What about the “phospho-S6 immunofluorescence (z-score)” value (co-treatment: lapatinib 1 uM) of the same compound?
The value was -2.27.

And the “phospho-S6 immunofluorescence (z-score)” value (co-treatment: vehicle)?
The value was 2.28.

For `COC(=O)CCc1ccc(OCC(O)CNC(C)C)cc1` (centres undefined) [Esmolol (hydrochloride)] (compound 10 µM), which “phospho-S6 immunofluorescence (z-score)” value (co-treatment: GDC0941 450 nM) is on record?
Its value is 1.52.

What about the “phospho-S6 immunofluorescence (z-score)” value (co-treatment: lapatinib 1 uM) of the same compound?
The value was 0.09.

And the “phospho-S6 immunofluorescence (z-score)” value (co-treatment: vehicle)?
The value was -0.19.

What does the source list for `CN(C)CCN(Cc1ccccc1)c1ccccn1` [Tripelennamine (hydrochloride)] (compound 10 µM)?
phospho-S6 immunofluorescence (z-score) (co-treatment: GDC0941 450 nM): -0.07; phospho-S6 immunofluorescence (z-score) (co-treatment: lapatinib 1 uM): -0.31; phospho-S6 immunofluorescence (z-score) (co-treatment: vehicle): -0.41

What does the source list for `COc1cc(NC(=O)CCN2CCC(OC(=O)Nc3ccccc3-c3ccccc3)CC2)c(Cl)cc1CNC[C@H](O)c1ccc(O)c2[nH]c(=O)ccc12` [Batefenterol] (compound 10 µM)?
phospho-S6 immunofluorescence (z-score) (co-treatment: GDC0941 450 nM): -3.26; phospho-S6 immunofluorescence (z-score) (co-treatment: lapatinib 1 uM): -4.13; phospho-S6 immunofluorescence (z-score) (co-treatment: vehicle): 0.38

How did the “phospho-S6 immunofluorescence (z-score)” value (co-treatment: GDC0941 450 nM) turn out when `Cc1ccc(OCC(O)C(C)NC(C)C)c2c1CCC2` (centres undefined) [ICI 118,551 (hydrochloride)] (compound 10 µM) was run?
The value was 1.2.

What about the “phospho-S6 immunofluorescence (z-score)” value (co-treatment: lapatinib 1 uM) of the same compound?
Its value is -1.56.

And the “phospho-S6 immunofluorescence (z-score)” value (co-treatment: vehicle)?
Its value is 0.46.

`CC1(C)O[C@@H]2[C@@H](CO[C@@]3(COS(N)(=O)=O)OC(C)(C)O[C@@H]23)O1` [Topiramate] (compound 10 µM) was tested. Which “phospho-S6 immunofluorescence (z-score)” value (co-treatment: GDC0941 450 nM) did it give?
Its value is -0.24.

What about the “phospho-S6 immunofluorescence (z-score)” value (co-treatment: lapatinib 1 uM) of the same compound?
The value was 0.19.

What about the “phospho-S6 immunofluorescence (z-score)” value (co-treatment: vehicle) of the same compound?
The value was -0.31.

Which results are given for `CN/C(=N\CCSCc1nc[nH]c1C)NC#N` [Cimetidine] (compound 10 µM)?
phospho-S6 immunofluorescence (z-score) (co-treatment: GDC0941 450 nM): 0.86; phospho-S6 immunofluorescence (z-score) (co-treatment: lapatinib 1 uM): 0.64; phospho-S6 immunofluorescence (z-score) (co-treatment: vehicle): -0.63

With `Cc1cc(Cn2cnc3c2CC(C(=O)O)N(C(=O)C(c2ccccc2)c2ccccc2)C3)ccc1N(C)C` (centres undefined) (compound 10 µM) as the compound, how does the “phospho-S6 immunofluorescence (z-score)” value (co-treatment: GDC0941 450 nM) read?
Its value is -0.71.

What about the “phospho-S6 immunofluorescence (z-score)” value (co-treatment: lapatinib 1 uM) of the same compound?
Its value is 0.17.

And the “phospho-S6 immunofluorescence (z-score)” value (co-treatment: vehicle)?
Its value is 0.29.
